The structures appear in SMILES notation. Active and inactive are the calls of the source. Rule for the calls: active = hit-call score of the fitted dose curve at least 0.9, where 1 is the maximum; inactive = score below 0.9.

The target in the first assay is Signal transducer and activator of transcription 3 (Homo sapiens) (UniProt P40763). Kind of assay: ATG_STAT3_CIS: Attagene CIS-FACTORIAL HepG2 Assay for human Signal Transducer and Activator of Transcription 3 (STAT3) (AID 2282963). To be noted: HepG2, Attagene cis-factorial STAT3 reporter transcription; actives raise or lower the signal. An outline of the steps: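 Readout is reporter transcript quantified by RT-PCR and capillary electrophoresis, with 6-FAM primer extension and HpaI digestion. Total RNA is taken 24 h after dosing transiently transfected HepG2 carrying cis-regulated reporter units. Bidirectional fit against DMSO.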
Chain of Signal transducer and activator of transcription 3 (Homo sapiens) (P40763 whole entry, looked up): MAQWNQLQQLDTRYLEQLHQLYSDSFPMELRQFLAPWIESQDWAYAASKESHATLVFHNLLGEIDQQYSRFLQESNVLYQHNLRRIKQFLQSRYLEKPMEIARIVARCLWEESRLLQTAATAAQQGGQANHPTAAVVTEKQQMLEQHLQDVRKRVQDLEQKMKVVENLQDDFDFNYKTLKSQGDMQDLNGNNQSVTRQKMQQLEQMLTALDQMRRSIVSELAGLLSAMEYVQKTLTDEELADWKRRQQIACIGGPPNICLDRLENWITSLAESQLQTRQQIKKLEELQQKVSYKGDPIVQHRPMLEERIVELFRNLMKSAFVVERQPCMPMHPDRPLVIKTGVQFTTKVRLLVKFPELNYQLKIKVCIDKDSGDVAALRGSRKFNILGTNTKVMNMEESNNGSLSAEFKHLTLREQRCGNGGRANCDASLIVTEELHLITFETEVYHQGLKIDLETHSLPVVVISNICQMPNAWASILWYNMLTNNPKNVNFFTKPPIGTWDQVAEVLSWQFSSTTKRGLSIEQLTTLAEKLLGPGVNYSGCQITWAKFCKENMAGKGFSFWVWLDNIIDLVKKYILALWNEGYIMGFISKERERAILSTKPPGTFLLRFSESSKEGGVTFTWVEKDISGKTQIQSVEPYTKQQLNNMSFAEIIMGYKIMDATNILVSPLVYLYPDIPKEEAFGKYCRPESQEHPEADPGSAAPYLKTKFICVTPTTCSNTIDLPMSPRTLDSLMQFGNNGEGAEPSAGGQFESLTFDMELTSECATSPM
Consider `O=C(Cl)c1cc(C(=O)Cl)cc(C(=O)Cl)c1`, for which the compound was classed as inactive. Same read-out and setting: for `CC(=O)OCC(C)OC(C)=O` (stereo unspecified) the value was “inactive”. Still for that read-out and setting: for `Nc1cccc(C(F)(F)F)c1` the value was “inactive”. On to `Cc1cc(=O)n(-c2ccccc2)n1C`, for which the call was inactive. On the same count and under the same terms, the same measure for `Cc1ccc(N/N=c2\c(=O)cc/c(=N/Nc3ccc(S(=O)(=O)O)cc3)c2=O)c(C)c1`: “inactive”; for `Cc1cc(C)c(C)cc1C`: “inactive”; for `CCC(Cc1ccccc1)(C(=O)c1ccc(N2CCOCC2)cc1)N(C)C` (stereo unspecified): “inactive”.

As for `Cc1cc(C)c(C)c(C)c1`, the result was inactive. On the same count and under the same terms, the same measure for `CC(C)CC(O)Cc1ccccc1` (stereo unspecified): “inactive”; for `C=C(C)C(=O)OCCOc1ccccc1`: “inactive”. On to `CCCOCCOCCOCCO`, for which the compound was called inactive. Same read-out and setting: the same measure for `C=CCCCCCCCCC(=O)OCCCC`: “inactive”.

Test system in another assay: not listed separately
The assay is described as follows: ATG_TA_CIS: Attagene CIS-FACTORIAL HepG2 Assay for human TA Basal Promoter (AID 2282964). To be noted: HepG2 Attagene CIS-factorial TA basal promoter reporter; actives raise or lower the signal. The procedure, abridged: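 Transfected HepG2, 24 h compound exposure; RNA → RT-PCR → FAM primer extension → HpaI cut → CE fluorescence. Gain/loss-of-signal fitted against DMSO negative control. Background-control readout.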
As for `[Cl][Nd]([Cl])[Cl]`, the compound was called inactive.

As for `CC/C=C\C/C=C\C/C=C\CCCCCCCC(=O)O`, the compound was called inactive. Same read-out and setting: the same measure for `CCOC(=O)CC`: “inactive”. `Nc1ccc(-c2ccc(F)cc2)cc1`: the result was inactive.

On to `CC(=O)Oc1ccc(C(C)=O)cc1`, for which the compound was called inactive.

For the compound `O=C(Nc1ccccc1)c1ccccc1O`, the compound was classed as inactive.

Turning to `CC(C)c1ccc(C#N)cc1`, the call was inactive. As to `CCCCCCCCCCC=CC#N`, the result was inactive.

`O=C1OC(=O)c2cc(Oc3ccc4c(c3)C(=O)OC4=O)ccc21`: the compound was classed as inactive.

For the compound `COc1cc(C)ccc1C(C)C`, the outcome was inactive. On the same count and under the same terms, for `Cc1cccc(N)n1` the value was “inactive”. For `O=S(=O)(O)CC(O)CCl` (stereo unspecified), the outcome was inactive. In the case of `COc1ccc([C@@H]2CC(=O)c3c(O)cc(O[C@@H]4O[C@H](CO[C@@H]5O[C@@H](C)[C@H](O)[C@@H](O)[C@H]5O)[C@@H](O)[C@H](O)[C@H]4O)cc3O2)cc1OC`, the call was inactive. Same read-out and setting: the same measure for `c1cc(N(CC2CO2)CC2CO2)ccc1OCC1CO1` (stereo unspecified): “inactive”.

The record behind these values is PubChem BioAssay (EPA / NIEHS).
